Source: PubChem
Compounds with a hit are over-represented: about 1.8% of the library has one in this group of screens.
L3MBTL1 block = L3MBTL1 (human) inhibition. Q9Y468. AlphaScreen L3MBTL1–H3K9me1 peptide binding. Potency, µM (doses to about 57.1 µM), inactives show at the top dose activity, negative = inhibition, most hits filed as inhibitors. 230,000 compounds, 0.66% hits. AID 485360; note: % is set by controls: 0 for no effect and ±100 for the full control effect; nearly all actives have a fitted effect of over 60% in size
Target sequence (Q9Y468 whole entry, looked up): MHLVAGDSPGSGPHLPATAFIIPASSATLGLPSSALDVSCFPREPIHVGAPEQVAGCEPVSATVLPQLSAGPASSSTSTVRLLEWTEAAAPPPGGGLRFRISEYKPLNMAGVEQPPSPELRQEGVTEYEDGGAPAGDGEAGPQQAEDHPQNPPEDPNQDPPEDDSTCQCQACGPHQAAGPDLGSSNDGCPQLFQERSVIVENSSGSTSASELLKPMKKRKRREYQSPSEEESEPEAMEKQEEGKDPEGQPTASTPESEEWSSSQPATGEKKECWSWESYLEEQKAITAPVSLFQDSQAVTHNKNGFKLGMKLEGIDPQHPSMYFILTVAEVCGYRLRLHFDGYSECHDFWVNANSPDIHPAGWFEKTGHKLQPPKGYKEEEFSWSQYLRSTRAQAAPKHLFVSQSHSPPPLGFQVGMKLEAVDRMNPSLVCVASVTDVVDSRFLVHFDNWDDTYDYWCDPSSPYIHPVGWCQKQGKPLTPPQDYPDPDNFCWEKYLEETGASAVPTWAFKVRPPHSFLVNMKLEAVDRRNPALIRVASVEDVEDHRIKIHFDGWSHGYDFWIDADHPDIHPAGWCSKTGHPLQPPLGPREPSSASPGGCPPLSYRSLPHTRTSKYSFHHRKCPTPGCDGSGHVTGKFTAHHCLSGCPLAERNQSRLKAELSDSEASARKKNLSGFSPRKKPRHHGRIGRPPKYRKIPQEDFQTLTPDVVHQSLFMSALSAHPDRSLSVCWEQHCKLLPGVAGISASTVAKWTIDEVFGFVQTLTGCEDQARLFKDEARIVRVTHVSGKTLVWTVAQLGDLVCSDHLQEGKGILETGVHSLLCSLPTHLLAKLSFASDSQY
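AlphaScreen assay: L3MBTL1 (50 nM final) was preincubated 30 min at room temperature with biotinylated H3(1-15)K9me1 peptide (75 nM final), then 30 min with library compounds; streptavidin donor and nickel chelate acceptor beads (10 ug/mL final) added, 30 min dark.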
HTT aggregate = reduces HttQ103-GFP aggregates in PC12 cells | PC12 HttQ103-GFP aggregates, Acumen cytometry, 40 h | Potency, µM (doses to about 46.1 µM), inactives show top-dose activity change, negative = inhibition, usual class: inhibitors | 220,000 compounds, 1.1% hits | AID 1688; note: % is set by controls: 0 for no effect and ±100 for the full control effect; nearly all actives have a fitted effect of over 60% in size
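Inducible Q103 Huntingtin exon 1–GFP PC12 line, 1500 cells/well in phenol red free DMEM with 5% equine and 5% calf serum. Tebufenozide 100 nM induced expression; compounds titrated; aggregates quantified by cytometry.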
HTT cytoprotect = cytoprotection in Huntington HTT-Q103 PC12 cell model | 230,000 compounds, 0.14% hits | Potency, µM (series often up to 56.4 µM), for inactives: cytoprotection (ATP increase), hits mostly activators | PC12 HTT-Q103 induced, cytoprotection, ATP luminescence, 40 h; note: % of control where 0% means no effect; nearly all actives have a fitted effect of over 45% in size
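PC12 cells with ecdysone-inducible HTT exon 1 Q103-GFP, induced with 100 nM tebufenozide and co-treated with library compounds in a dose series (1536-well, 1500 cells/well). Cytoprotection read as ATP content by ATPlite luminescence.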
JMJD2E inh = JMJD2E (human) inhibition; JMJD2E catalytic domain, FDH-coupled NADH fluorescence (FDH is formaldehyde dehydrogenase); Potency, µM (titrated, usually from 57.1 µM), for the others: at the top dose activity change, negative = inhibition, most hits filed as inhibitors; 230,000 compounds, 1.6% hits; AID 2147; active = well fitted inhibition curve with a large enough effect, not every such curve was filed as active; inconclusive = small, poorly fitted or top-dose-only effect, or another doubt; inactive = no such curve, though single readings can be large or run the other way;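 note: 0% = wells with enzyme and -100% = buffer wells without enzyme; nearly all actives have a fitted effect of over 50% in size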
Active calls of the source: *; ? = inconclusive; nt = not tested or not shown; ! = not confirmed by another sample; [ ] = another dose, or the depositor's remark. Unless noted, calls come from the whole dose curve; as a rule, active = well fitted curve in the direction sought with a large enough effect; inconclusive = small, poorly fitted or top-dose-only effect, or another doubt; inactive = no such curve, though single readings can be large; an effect the other way counts as inactive or inconclusive. Potency is the fitted concentration of half-maximal effect.

SMILES | L3MBTL1 block | HTT aggregate | HTT cytoprotect | JMJD2E inh
Cc1ccc(S(=O)(=O)NCc2ccncc2)cc1 | nt | 3.5µM* | -6% | 5%
NC(=O)c1cc2ccncc2c2ccccc12 | nt | 2.5µM* | -2%[10 µM] | ?
CC(NCC(O)COc1ccc(S(=O)(=O)N2CCOCC2)cc1)c1ccccc1 (stereo not drawn) | 0% | -3% | 2.2µM* | -13%
CC(=O)Cc1nsc(NC(=O)c2ccc(-c3cc(C(F)(F)F)ccc3Cl)o2)n1 | -2% | 2µM* | 0% | -1%
Cc1[nH]c2ccccc2c1/C=N/NC(=O)C1CC1(c1ccccc1)c1ccccc1 (stereo not drawn) | -14% | 13µM* | 8%[10 µM] | -6%
C=CCn1c(NCCO)nc2c1c(=O)n(C)c(=O)n2C | 4% | 25µM* | -6%[10 µM] | -5%
Cn1c(=O)c2cc(S(=O)(=O)N3CCOCC3)ccc2n(C)c1=O | -3% | -17% | 16µM* | -7%
C/C(=N\NC(=O)c1cc(-c2cccc([N+](=O)[O-])c2)n[nH]1)c1ccccc1O | ? | ? | nt | 25µM*
C[C@@H]1C(=O)O[C@H]2[C@@H](O)[C@@]34[C@H]5C[C@H](C(C)(C)C)[C@@]36[C@H](OC(=O)[C@@H]6O)O[C@@]4(C(=O)O5)[C@@]12O | nt | nt | -2% | nt
COC(=O)[C@H]1CC2(CC=C(C)C)C(=O)[C@@](CC=C(C)C)(C(=O)C(C(=O)c3ccccc3)=C2OC)C1(C)C (tested in a mixture with another compound) | nt | nt | 12% | -3%
O=[N+]([O-])c1cccc(N/N=C/c2cc([N+](=O)[O-])ccc2O)c1 | -9% | -26% | -26% | 2%
CNc1nc(SCc2ccccc2Cl)nc2c1CCCC2 | 12% | 10µM* | -22%[10 µM] | 1%
CN(C)CCN(Cc1ccccc1)S(=O)(=O)c1cccc2cccnc12 | nt | nt | 2% | nt
COC(=O)C1(C(=O)OC)C/C=C\Cc2ccccc2[C@@H]1C[N+](=O)[O-] | nt | nt | ? | -1%
COc1ccc(C(=O)C(CN2CCOCC2)c2ccccc2)cc1F (stereo not drawn) | -2% | nt | 3.2µM* | -1%
COc1cccc(NC(=O)Cn2c(CCC(=O)O)ccc2-c2ccc(Cl)cc2)c1 | -19% | -10%[9.22 µM] | -3%[10 µM] | 28µM*
COc1cc2nc(C3CCC3)nc(N3CCN(c4ccccc4OC)CC3)c2cc1OC | 28µM* | -30% | nt | -27%
C[C@@](O)(/C=C/[C@H]1CC=CC(=O)O1)[C@@H](C[C@@H](O)\C=C/C=C\C=C\CO)OP(=O)(O)O | nt | nt | 7%[10 µM] | nt
C[C@@]12C[C@H](O)[C@@H]3[C@H](CCC4=CC(=O)CC[C@]43C)[C@H]1CC[C@@H]2c1csc(N)n1 | nt | nt | -3%[10 µM] | nt
Cc1ccsc1/C=N/n1c(-c2ccccn2)n[nH]c1=S | 32µM* | 0% | nt | -4%
O=[N+]([O-])/C(=C\Nc1ccccc1Cl)S(=O)(=O)c1ccccc1 | -9% | 12% | -5% | 0%
CC1CCc2nc(N)c(C#N)c(-c3cccnc3)c2C1 (stereo not drawn) | 15% | 2µM* | 17%[10 µM] | ?
COc1cc(C(=O)c2ccccc2)c(OC)cc1C(=O)Nc1ccc(O)cc1 | -25% | 8%[9.22 µM] | -15%[10 µM] | -9%
CC(=O)OC1C(N2CCCCC2)c2c(ccc(/C=C/C(=O)N3CCCCC3)c2O)OC1(C)C (stereo not drawn) | -9% | 2%[9.22 µM] | -1%[10 µM] | 7.1µM*
CC(C)C(=O)NC(=O)C1CCCN1C(=O)/C=C/c1ccccc1 (stereo not drawn) | nt | nt | 4%[10 µM] | nt
SMILES | L3MBTL1 block | HTT aggregate | HTT cytoprotect | JMJD2E inh
CCC(C)Cn1c(C)nc2ccccc21 (stereo not drawn) | -8% | 20µM* | -31% | -1%
CCS(=O)(=O)c1ccc(Sc2nncn2C)c([N+](=O)[O-])c1 | 25% | 11µM* | -165% | -6%
O=C(NNC(=S)NC(=O)c1ccco1)c1ccc(NC(=O)c2ccccc2)cc1 | nt | ? | -79% | ?
CC1Cc2c(COc3ccccc3)nc3c(c2CO1)CN(CCOc1ccccc1)CC3 (stereo not drawn) | nt | nt | 6%[10 µM] | nt
O=C(Nc1cccc(S(=O)(=O)N2CCCC2)c1)c1ccco1 | 0% | nt | nt | nt
Cc1nc2ccccc2cc1OCc1ccc(Cl)cc1 | 44% | 7.9µM* | nt | -3%
CC(NC(=O)/C(C#N)=C/c1ccc(Cl)c([N+](=O)[O-])c1)c1ccccc1 (stereo not drawn) | -12% | -2% | -49%[10 µM] | 3%
C=C1C[C@]23CC[C@H]4C(CO)(CO)C[C@@H](O)C[C@@]4(C)[C@@H]2CC[C@H]1C3 | nt | nt | -4% | 5%
COc1ccc(C[C@@](C)(N)C(=O)O)cc1OC | nt | 12%[20.6 µM] | ? | 11µM*
CCOC(=O)c1sc(NC(=O)CSc2nc3c(cc2C#N)CCCCC3)c(C#N)c1C | 19% | 5.6µM* | -25% | ?
O=c1c(-c2cccs2)nc2cnc(N3CCOCC3)nc2n1-c1ccccc1 | nt | nt | -50% | nt
CC(=O)OC[C@@H]1O[C@H](CCO/N=C(\C)CCC(=O)OC[C@@H]2O[C@H](C#Cc3ccccc3)C=C[C@@H]2Oc2ccc(C)cc2)C=C[C@@H]1OC(C)=O | nt | nt | 16%[10 µM] | nt
O=C(CCSc1nnc2scc(-c3ccccc3)n12)NCc1ccc2c(c1)OCO2 | -7% | -7% | 13%[0.074 µM] | -1%
CC(C)CN1C(=S)SC(C)(C)C1n1oc(=O)n(-c2ccccc2)c1=O (stereo not drawn) | 1% | 14% | -1%[10 µM] | 7%
CN1/C(=C\C(=O)COc2ccc3c(c2)OCO3)C(C)(C)c2ccccc21 | 10%[11.4 µM] | 22µM* | -19% | ?
CN(C)c1ncc2nc(-c3ccccc3)c(=O)n(Cc3cccs3)c2n1 | nt | nt | -131% | nt
CC(=O)c1c(C)[nH]c(C(=O)COc2cc(C)cc(C)c2)c1C | -4% | -17% | 8% | 3%
O=Nc1ccc2oc(=O)ccc2c1 | nt | nt | -14%[1.9 µM] | -6%
Cc1ccc(-n2cccc2/C=C2/C(=N)N3C(=NC2=O)SN=C3S(C)(=O)=O)cc1Cl | ? | -6% | 9%[10 µM] | 22µM*
O=S(=O)(c1ccc(N2CCCC2)cc1)C(F)(F)F | 0%[11.4 µM] | 10µM* | -3% | 0%
Cc1ccc(O)c(C(=O)c2cnn(C(=O)Cc3csc(C)n3)c2)c1 | 3% | 22µM* | 17%[10 µM] | -3%
CC(N)CCCP(=O)(O)O (stereo not drawn) | nt | nt | -8% | nt
CC/C=C\C/C=C\C/C=C\C/C=C\C/C=C\C/C=C\CCC(=O)NCCCC(=O)O | nt | nt | nt | 2%
CC(C)=NOC[C@@H](C)[C@H](OCc1ccccc1)C(C)C | nt | nt | 6%[10 µM] | nt
C/C(=C\c1ccco1)C1C(C#N)=C(N)Oc2n[nH]c(-c3ccc(C)cc3)c21 (stereo not drawn) | -3% | 27% | 3.5µM* | 2%
CN(C)c1ccc(N=Nc2cccc3ccoc23)cc1 | 10µM* | -7%[9.22 µM] | -28%[10 µM] | -8%
